High-throughput results from PubChem.
CtBP-E1A inh: inhibitors of CtBP/E1A interaction; AID 651724; actives 0.49% (n = 340,000); activity change, % (concentration not given with the values); AlphaScreen GST-E1A/His-CtBP binding, 1536-well; hits give low values; in the data active means activity change below about -65%; inconclusive means mostly about -30% to -63%
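In 5 uL wells, 23 nL compound meets equimolar GST-E1A and His-CtBP (5X stock 125 nM each) for 2 h, 37 °C. Beads (5X, 50 ug/mL) then 1 h, 37 °C, dark.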
IL1B secr inh: blocks inflammasome-driven IL-1 beta release | THP-1 LPS/ATP IL-1B secretion, AlphaLISA, 16 h; hits give low values | activity change, % at 57.5 µM | actives 4.7% (n = 360,000); in the data active means activity change below about -50%; inconclusive means mostly about -30% to -49%
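Secreted IL-1B measured by AlphaLISA bead assay after 16 h compound exposure of THP-1 cells; compounds (final up to 57.5 uM) added 1 h before LPS (250 ng/mL) and ATP (1.25 mM) stimulation; lower signal means less secretion.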
TDP1 inh: TDP1 (human) enzyme inhibition | recombinant TDP1, AlphaScreen DNA substrate cleavage | actives 0.28% (n = 350,000) | Potency, µM (titrated, usually from 130 µM), without a hit: at the top dose activity change, negative = inhibition, hits mostly inhibitors | AID 485290 | Q9NUW8; further: potency means the concentration at half of the fitted maximal effect; nearly all actives have a fitted effect of over 40% in size
Target sequence (Q9NUW8 whole entry, looked up): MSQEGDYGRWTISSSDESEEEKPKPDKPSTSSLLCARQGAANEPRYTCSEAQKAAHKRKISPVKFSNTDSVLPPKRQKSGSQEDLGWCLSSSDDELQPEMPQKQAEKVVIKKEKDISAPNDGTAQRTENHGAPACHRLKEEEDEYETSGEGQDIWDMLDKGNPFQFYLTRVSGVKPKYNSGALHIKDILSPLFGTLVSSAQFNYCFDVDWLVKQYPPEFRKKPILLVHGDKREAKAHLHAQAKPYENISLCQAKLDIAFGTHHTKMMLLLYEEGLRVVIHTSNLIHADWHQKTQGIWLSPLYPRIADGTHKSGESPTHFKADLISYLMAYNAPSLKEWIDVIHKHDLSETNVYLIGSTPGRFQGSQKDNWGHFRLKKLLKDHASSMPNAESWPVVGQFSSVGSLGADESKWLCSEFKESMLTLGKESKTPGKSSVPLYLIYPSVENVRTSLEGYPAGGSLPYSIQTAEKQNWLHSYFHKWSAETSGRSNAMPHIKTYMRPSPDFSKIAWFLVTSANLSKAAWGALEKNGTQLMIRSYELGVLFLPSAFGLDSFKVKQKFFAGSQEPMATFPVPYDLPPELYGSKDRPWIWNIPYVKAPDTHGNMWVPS
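Enzyme-compound mixtures sat 15 min at room temperature, followed by a 5 min reaction with 15 nM final substrate and 10 min with AlphaScreen beads. Recombinant human Tdp1 was used at 1 nM final.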
Six1-Eya2 inh: blocks human Six1 binding to Eya2. Q15475+O00167. AlphaScreen GST-Six1/His-Eya2 binding, biochemical; hits give low values. activity change, % (test concentration not listed). actives 0.56% (n = 360,000). AID 651725; in the data active means activity change below about -65%; inconclusive means mostly about -30% to -63%
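AlphaScreen with GST-Six1 and His-Eya2 (5X mix: 250 nM and 500 nM), glutathione donor and nickel acceptor beads; buffer 50 mM Tris pH 8.0, 300 mM NaCl, 1 mM TCEP; 1 h at 37 C in the dark.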
TDP1 cell CPT: growth inhibition of DT40 Tdp1-/-;hTDP1 cells with camptothecin (screen for TDP1 inhibitors); chicken DT40 Tdp1-/-;hTDP1 cells + 20 nM CPT, ATP luminescence, 48 h; Potency, µM (highest dose often 46.2 µM), for the others: at the highest dose activity change, negative = growth inhibition, usual class: inhibitors; actives 12% (n = 420,000); further: potency means the concentration at half of the fitted maximal effect; nearly all actives have a fitted effect of over 55% in size
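Chicken DT40 Tdp1-/- cells stably complemented with human TDP1 were seeded at 400 cells/well in medium containing 20 nM camptothecin, exposed to pin-transferred compounds, and grown at 37 °C for at least 48 hr. Viability was read as ATP luminescence.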
DT40 TDP1 no CPT: qHTS for Inhibitors of human tyrosyl-DNA phosphodiesterase 1 (TDP1): qHTS in cells in absence of CPT | DT40 Tdp1-/- hTDP1 cells, no CPT, ATP luminescence, 48 h | Potency, µM (titrated, usually from 46.2 µM), for inactives: top-dose activity change, negative = growth inhibition, usual class: inhibitors | AID 686978, 2013 | actives 15% (n = 420,000); further: potency means the concentration at half of the fitted maximal effect; nearly all actives have a fitted effect of over 55% in size
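Luminescent ATP content (CellTiter-Glo) served as the growth readout. Knockout chicken DT40 cells expressing human TDP1 were exposed to compounds without camptothecin for a minimum 48 hr at 37 °C.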
* marks the source's active call; other numbers are inactive results. Hits are enriched below; roughly 18% of the tested compounds scored in any of these assays. Unless noted, the call rests on the fitted dose curve; in most records, active means well fitted curve in the direction sought with a large enough effect; inconclusive means small, poorly fitted or top-dose-only effect, or another doubt; inactive means no such curve, though single readings can be large; an effect the other way counts as inactive or inconclusive. On the % scale 0 is the no-effect control and ±100 the full control effect.

Screening Cc1cccc(OCCCSc2nc(-c3ccc(C(C)(C)C)cc3)nc3cc(=O)[nH]n23)c1C returned TDP1 inh 5.3%, TDP1 cell CPT inconclusive and DT40 TDP1 no CPT inconclusive.
Screening COc1cccc(N2CC(C(=O)Nc3nnc(SCc4cccnc4)s3)CC2=O)c1 (stereo not drawn) returned CtBP-E1A inh -6.7, IL1B secr inh 35.4, TDP1 inh -2.6%, Six1-Eya2 inh -17.8, TDP1 cell CPT -15.3% and DT40 TDP1 no CPT inconclusive.
`CN1C(=O)[C@@H]2[C@@H]3C[C@@H]([C@H]4ON=C(c5ccc(Cl)cc5)[C@@H]34)[C@@H]2C1=O` gave CtBP-E1A inh 3.5, IL1B secr inh -5.0, TDP1 inh 2.8%, Six1-Eya2 inh 2.9, TDP1 cell CPT -11.7% and DT40 TDP1 no CPT inconclusive.
For COCCCCOc1cc2nc(N3CCCN(C)CC3)nc(NC3CCN(C)CC3)c2cc1OC the results were TDP1 cell CPT 12.6µM* and DT40 TDP1 no CPT 11.2µM*.
Screening CC(=O)NCCc1cnc[nH]1 returned CtBP-E1A inh 4.8, IL1B secr inh 22.1, Six1-Eya2 inh 0.3, TDP1 cell CPT 3.3% and DT40 TDP1 no CPT -19.0%.
`COc1ccc(NC(=O)C2Cc3c(-c4ccc5c(c4)OCO5)ccnc3O2)cc1` (stereo not drawn) gave CtBP-E1A inh -6.6, IL1B secr inh 10.6, Six1-Eya2 inh -14.5, TDP1 cell CPT 5.17µM* and DT40 TDP1 no CPT 8.2µM*.
`O=c1cc(-c2ccc(Cl)cc2)oc(=O)[nH]1` gave IL1B secr inh 36.5, TDP1 inh -1.2%, Six1-Eya2 inh -1.2, TDP1 cell CPT 7.3% and DT40 TDP1 no CPT -0.6%.
For N#Cc1ccc(CN2CC3(CCN(C(=O)c4ccncc4)CC3)C2)cc1 the results were TDP1 cell CPT 9.1% and DT40 TDP1 no CPT -13.7%.
Cc1occc1-c1nnc(SCC(=O)NCCc2ccccc2)n1Cc1ccccc1 was read as CtBP-E1A inh 4.7, IL1B secr inh inconclusive, TDP1 inh 8.2%, Six1-Eya2 inh -8.5, TDP1 cell CPT inconclusive and DT40 TDP1 no CPT 20.6µM*.
CCn1c(OC)nc2c1c(=O)n(C)c(=O)n2C was read as CtBP-E1A inh 8.5, IL1B secr inh 19.7, TDP1 inh 0.0%, Six1-Eya2 inh 4.0, TDP1 cell CPT -2.9% and DT40 TDP1 no CPT -15.8%.
CCOC(=O)c1ccccc1NC(=O)c1cn(-c2ccc(C)c(C)c2)c(=O)c2ccccc12 was read as CtBP-E1A inh -3.9, IL1B secr inh inconclusive, TDP1 inh 1.9%, Six1-Eya2 inh 2.9, TDP1 cell CPT 20.6µM* and DT40 TDP1 no CPT inconclusive.
For Cn1c(-c2cccc([N+](=O)[O-])c2)[n+](C)c2ccccc21 the results were CtBP-E1A inh 14.6, IL1B secr inh 54.4, TDP1 inh 3.5%, Six1-Eya2 inh -2.8, TDP1 cell CPT 7.31µM* and DT40 TDP1 no CPT 3.26µM*.
`CCCCSc1ncc(C(=O)OCC)c(N)n1` gave CtBP-E1A inh 7.7, IL1B secr inh -7.3, TDP1 inh -4.9%, Six1-Eya2 inh 19.3, TDP1 cell CPT inconclusive and DT40 TDP1 no CPT inconclusive.
O=C(NN1C(=O)/C(=C/C=C/c2ccccc2)SC1=S)c1ccncc1 was read as CtBP-E1A inh -5.6, IL1B secr inh -71.6*, TDP1 inh 0.0%, Six1-Eya2 inh -5.1, TDP1 cell CPT -8.8% and DT40 TDP1 no CPT -29.1%.
Screening Cc1ccc(-n2nnnc2SCC(=O)NC2CCCc3ccccc32)cc1 (stereo not drawn) returned CtBP-E1A inh 6.3, IL1B secr inh 0.8, TDP1 inh -1.1%, Six1-Eya2 inh -1.5, TDP1 cell CPT inconclusive and DT40 TDP1 no CPT 18.4µM*.
